Hit rate of the full screen: of about 5,500 compounds, about 2,000 (36%) were called active. About 18% were inconclusive and are not listed. No stated cut-off is given here; in the data, active means normalized growth mostly below about 0.91 (no sharp cut-off); inconclusive means no clear call, values can overlap the other calls; inactive means mostly above about 0.92. The list shows a part of the results.
Experiment: chemical genetic growth profiling, strain panel (AID 1159580);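 further: tested at 20 µM; growth read once vehicle control cultures reached saturation at 30 °C; 1 = growth at the plate median or of vehicle wells; lower values mean less growth of the strain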
Details: growth OD

Measured: normalized growth

O=C1CC2OCC=C3CN4CC[C@]56c7ccccc7N1C5[C@H]2[C@H]3CC46 (some centres not stated)
inactive: S. cerevisiae deletion strains, locus YJR075W, strain HOC1, active compounds read low 1.01 | S. cerevisiae deletion strains, locus YKL009W, strain mrt4, active compounds read low 1 | S. cerevisiae deletion strains, locus YKL068W, active compounds read low 1 | S. cerevisiae deletion strains, locus YKL085W, strain MDH1 (second series), active compounds read low 1 | S. cerevisiae deletion strains, locus YKL085W, strain MDH1, active compounds read low 1 | S. cerevisiae deletion strains, locus YKL160W, strain elf1, active compounds read low 1.03 | S. cerevisiae deletion strains, locus YKL190W, strain CNB1, active compounds read low 1.01 | S. cerevisiae deletion strains, locus YKR001C, strain vps1, active compounds read low 0.996 | S. cerevisiae deletion strains, locus YKR026C, strain gcn3, active compounds read low 1.04 | S. cerevisiae deletion strains, locus YKR091W, strain srl3, active compounds read low 1.01 | S. cerevisiae deletion strains, locus YLL001W, strain dnm1, active compounds read low 1.03 | S. cerevisiae deletion strains, locus YLL026W, active compounds read low 1.01 | S. cerevisiae deletion strains, locus YLL041C, strain sdh2, active compounds read low 1.02 | S. cerevisiae deletion strains, locus YLR027C, strain aat2, active compounds read low 1.03 | S. cerevisiae deletion strains, locus YLR039C, strain RIC1, active compounds read low 1.03 | S. cerevisiae deletion strains, locus YLR058C, strain SHM2, active compounds read low 1.02 | S. cerevisiae deletion strains, locus YLR102C, strain apc9, active compounds read low 1 | S. cerevisiae deletion strains, locus YLR113W, strain HOG1, active compounds read low 0.938 | S. cerevisiae deletion strains, locus YLR221C, strain rsa3, active compounds read low 1.02 | S. cerevisiae deletion strains, locus YLR258W, strain gsy2, active compounds read low 1.03 | S. cerevisiae deletion strains, locus YLR262C, strain YPT6 (second series), active compounds read low 1.05 | S. cerevisiae deletion strains, locus YLR262C, strain YPT6, active compounds read low 1.1 | S. cerevisiae deletion strains, locus YLR268W, strain sec22, active compounds read low 0.994 | S. cerevisiae deletion strains, locus YLR320W, strain mms22, active compounds read low 1.03 | S. cerevisiae deletion strains, locus YLR330W, strain CHS5, active compounds read low 1.01 | S. cerevisiae deletion strains, locus YLR342W, strain FKS1 (second series), active compounds read low 0.999 | S. cerevisiae deletion strains, locus YLR342W, strain FKS1, active compounds read low 1.01 | S. cerevisiae deletion strains, locus YLR357W, strain rsc2, active compounds read low 1.03 | S. cerevisiae deletion strains, locus YLR370C, strain arc18, active compounds read low 1.03 | S. cerevisiae deletion strains, locus YLR371W, strain rom2, active compounds read low 0.993 | S. cerevisiae deletion strains, locus YLR384C, strain iki3, active compounds read low 1.03 | S. cerevisiae deletion strains, locus YLR418C, strain cdc73, active compounds read low 0.961 | S. cerevisiae deletion strains, locus YML016C, strain PPZ1, active compounds read low 1.01 | S. cerevisiae deletion strains, locus YML032C, strain rad52, active compounds read low 0.995 | S. cerevisiae deletion strains, locus YML120C, strain ndi1, active compounds read low 1.02 | S. cerevisiae deletion strains, locus YML124C, strain tub3, active compounds read low 0.999 | S. cerevisiae deletion strains, locus YMR058W, strain fet3, active compounds read low 1.02 | S. cerevisiae deletion strains, locus YMR078C, strain ctf18, active compounds read low 0.998 | S. cerevisiae deletion strains, locus YMR125W, strain sto1, active compounds read low 1.02 | S. cerevisiae deletion strains, locus YMR129W, active compounds read low 1.03 | S. cerevisiae deletion strains, locus YMR205C, strain PFK2, active compounds read low 1.05 | S. cerevisiae deletion strains, locus YMR223W, strain ubp8, active compounds read low 0.989 | S. cerevisiae deletion strains, locus YMR231W, strain pep5, active compounds read low 1.03 | S. cerevisiae deletion strains, locus YMR263W, strain SAP30, active compounds read low 1.01 | S. cerevisiae deletion strains, locus YMR307W, strain GAS1, active compounds read low 0.979 | S. cerevisiae deletion strains, locus YNL067W, strain RPL9B, active compounds read low 1.01 | S. cerevisiae deletion strains, locus YNL071W, strain lat1, active compounds read low 1.01 | S. cerevisiae deletion strains, locus YNL128W, strain TEP1, active compounds read low 1.01 | S. cerevisiae deletion strains, locus YNL153C, strain GIM3, active compounds read low 1.02 | S. cerevisiae deletion strains, locus YNL183C, strain NPR1, active compounds read low 0.933 | S. cerevisiae deletion strains, locus YNL209W, strain ssb2, active compounds read low 1.02 | S. cerevisiae deletion strains, locus YNL233W, strain BNI4, active compounds read low 1.01 | S. cerevisiae deletion strains, locus YNL248C, strain rpa49, active compounds read low 1.04 | S. cerevisiae deletion strains, locus YNL250W, strain rad50, active compounds read low 1 | S. cerevisiae deletion strains, locus YNL271C, strain bni1, active compounds read low 0.997 | S. cerevisiae deletion strains, locus YNL298W, strain CLA4, active compounds read low 0.993 | S. cerevisiae deletion strains, locus YNL307C, strain MCK1, active compounds read low 0.994 | S. cerevisiae deletion strains, locus YNL322C, strain KRE1 (second series), active compounds read low 1.03 | S. cerevisiae deletion strains, locus YNL322C, strain KRE1, active compounds read low 1.01 | S. cerevisiae deletion strains, locus YNR049C, strain mso1, active compounds read low 1.01 | S. cerevisiae deletion strains, locus YNR052C, strain pop2, active compounds read low 0.997 | S. cerevisiae deletion strains, locus YOL006C, strain TOP1, active compounds read low 1.03 | S. cerevisiae deletion strains, locus YOL012C, strain htz1 1.63 | S. cerevisiae deletion strains, locus YOL147C, strain pex11, active compounds read low 0.995 | S. cerevisiae deletion strains, locus YOR001W, strain rrp6, active compounds read low 1.04 | S. cerevisiae deletion strains, locus YOR061W, strain CKA2, active compounds read low 1.01 | S. cerevisiae deletion strains, locus YOR069W, strain VPS5, active compounds read low 1.01 | S. cerevisiae deletion strains, locus YOR070C, strain gyp1, active compounds read low 1.01 | S. cerevisiae deletion strains, locus YOR080W, strain dia2, active compounds read low 1.04 | S. cerevisiae deletion strains, locus YOR083W, strain WHI5, active compounds read low 1.02 | S. cerevisiae deletion strains, locus YOR106W, strain vam3, active compounds read low 1.04 | S. cerevisiae deletion strains, locus YOR136W, strain idh2, active compounds read low 0.985 | S. cerevisiae deletion strains, locus YOR144C, strain elg1, active compounds read low 1 | S. cerevisiae deletion strains, locus YOR184W, strain ser1, active compounds read low 0.979 | S. cerevisiae deletion strains, locus YOR231W, strain MKK1, active compounds read low 0.955 | S. cerevisiae deletion strains, locus YOR265W, strain rbl2, active compounds read low 1.03 | S. cerevisiae deletion strains, locus YOR270C, strain vph1, active compounds read low 1.05 | S. cerevisiae deletion strains, locus YOR290C, strain snf2, active compounds read low 1.02 | S. cerevisiae deletion strains, locus YOR316C, strain cot1, active compounds read low 1 | S. cerevisiae deletion strains, locus YPL051W, strain arl3, active compounds read low 1.03 | S. cerevisiae deletion strains, locus YPL055C, strain LGE1, active compounds read low 1.03 | S. cerevisiae deletion strains, locus YPL078C, strain atp4, active compounds read low 1.02 | S. cerevisiae deletion strains, locus YPL106C, strain sse1, active compounds read low 1.03 | S. cerevisiae deletion strains, locus YPL240C, strain hsp82, active compounds read low 1.03 | S. cerevisiae deletion strains, locus YPL241C, strain CIN2, active compounds read low 0.978 | S. cerevisiae deletion strains, locus YPL256C, strain CLN2, active compounds read low 0.951 | S. cerevisiae deletion strains, locus YPR119W, strain clb2, active compounds read low 0.995 | S. cerevisiae deletion strains, locus YPR141C, strain kar3, active compounds read low 1 | S. cerevisiae deletion strains, locus YPR163C, strain tif3, active compounds read low 0.996 | S. cerevisiae deletion strains, locus YPR167C, strain met16, active compounds read low 1.01 | S. cerevisiae deletion strains, strain wtn01, active compounds read low 0.993 | S. cerevisiae strains, strain wild type, active compounds read low 1.01
